Assay in all cases: DAPPL (digital affinity profiling via proximity ligation, sequencing); 10 mM Tris-HCl pH 7.5, 50 mM NaCl, 1 mM DTT, 4% glycerol, room temperature, 30 min; GST-TFs on glutathione beads, 16-mer random dsDNA library, 0.1% formaldehyde crosslink after washing; high values mean tight binding
Holding throughout (details): protein: recombinant; tags: N-terminal GST; dsDNA, one strand shown

One experiment has as its target T1, FLI1 (Homo sapiens, UniProt Q01543 1-452).
T1 sequence: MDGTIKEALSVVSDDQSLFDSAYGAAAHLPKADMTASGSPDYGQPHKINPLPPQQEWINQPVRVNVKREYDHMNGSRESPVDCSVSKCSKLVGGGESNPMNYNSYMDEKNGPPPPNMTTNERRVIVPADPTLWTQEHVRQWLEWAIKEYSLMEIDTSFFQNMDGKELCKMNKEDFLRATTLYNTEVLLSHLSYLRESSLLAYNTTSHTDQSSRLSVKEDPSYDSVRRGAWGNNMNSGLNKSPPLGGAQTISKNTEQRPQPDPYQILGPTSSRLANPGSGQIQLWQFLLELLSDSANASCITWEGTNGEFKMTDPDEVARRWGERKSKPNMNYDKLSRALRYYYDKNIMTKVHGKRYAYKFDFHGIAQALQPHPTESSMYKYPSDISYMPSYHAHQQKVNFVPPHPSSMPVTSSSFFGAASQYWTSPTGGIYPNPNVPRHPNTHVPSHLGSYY
The method, boiled down: (§1)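 Sequencing on an Illumina NextSeq500 followed washing, crosslinking with 0.1% formaldehyde, proximity ligation (BsaI/T4 ligase, 1 h, 37 °C) and PCR amplification of pools that had been incubated for 30 min at room temperature with 200 nmole of a random double-stranded 16-mer DNA library in Tris/NaCl/DTT/glycerol buffer. Each pool held DNA-barcoded human transcription factors, expressed in yeast as GST fusions and captured on glutathione beads, plus a tag-only sample. Binding signal is a hexamer's read frequency for a factor divided by its frequency in the tag-only sample.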

The next experiment has as its target T2, ELK1 (Homo sapiens, UniProt P19419 1-428).
T2 sequence: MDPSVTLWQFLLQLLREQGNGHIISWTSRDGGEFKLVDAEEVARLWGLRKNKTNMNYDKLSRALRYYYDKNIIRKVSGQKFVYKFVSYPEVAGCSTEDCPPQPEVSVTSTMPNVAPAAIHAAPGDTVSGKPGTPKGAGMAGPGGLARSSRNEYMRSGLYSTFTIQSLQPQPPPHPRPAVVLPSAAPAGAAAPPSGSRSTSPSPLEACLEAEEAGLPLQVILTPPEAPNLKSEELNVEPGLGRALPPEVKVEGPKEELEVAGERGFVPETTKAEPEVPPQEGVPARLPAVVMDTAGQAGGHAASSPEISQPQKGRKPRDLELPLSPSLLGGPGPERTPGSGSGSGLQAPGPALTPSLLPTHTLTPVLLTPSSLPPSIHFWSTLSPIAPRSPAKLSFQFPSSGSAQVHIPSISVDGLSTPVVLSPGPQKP
In outline: as §1

The next experiment concerns the target T3, GABPA (Homo sapiens, UniProt Q06546 1-454).
T3 sequence: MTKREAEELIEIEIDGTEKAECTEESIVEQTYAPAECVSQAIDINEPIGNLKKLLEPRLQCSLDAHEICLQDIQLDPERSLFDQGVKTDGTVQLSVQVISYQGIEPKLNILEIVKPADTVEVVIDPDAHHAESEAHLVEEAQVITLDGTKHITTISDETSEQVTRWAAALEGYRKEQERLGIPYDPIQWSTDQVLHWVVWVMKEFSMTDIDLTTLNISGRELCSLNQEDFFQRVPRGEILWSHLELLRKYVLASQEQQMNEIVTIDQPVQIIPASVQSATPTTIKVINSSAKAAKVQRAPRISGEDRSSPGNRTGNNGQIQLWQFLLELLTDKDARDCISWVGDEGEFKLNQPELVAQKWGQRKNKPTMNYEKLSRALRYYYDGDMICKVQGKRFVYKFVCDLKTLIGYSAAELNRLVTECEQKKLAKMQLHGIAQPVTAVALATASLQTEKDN
The method, boiled down:
as §1

In another experiment the target is T4, ERG (Homo sapiens, UniProt P11308 1-479).
T4 sequence: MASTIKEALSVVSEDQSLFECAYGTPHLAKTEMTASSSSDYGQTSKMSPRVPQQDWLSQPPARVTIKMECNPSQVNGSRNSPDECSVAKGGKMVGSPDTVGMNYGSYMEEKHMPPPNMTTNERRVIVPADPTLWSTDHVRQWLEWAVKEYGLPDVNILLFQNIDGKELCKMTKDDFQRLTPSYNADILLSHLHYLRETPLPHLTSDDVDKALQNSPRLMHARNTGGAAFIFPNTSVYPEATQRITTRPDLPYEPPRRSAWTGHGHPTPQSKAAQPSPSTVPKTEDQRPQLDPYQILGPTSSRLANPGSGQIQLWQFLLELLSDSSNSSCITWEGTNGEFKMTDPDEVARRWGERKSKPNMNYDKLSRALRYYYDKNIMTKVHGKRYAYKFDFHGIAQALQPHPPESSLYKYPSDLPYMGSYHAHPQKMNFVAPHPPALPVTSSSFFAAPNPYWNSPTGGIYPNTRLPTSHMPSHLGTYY
The method, boiled down: as §1

In another experiment the target is ELF1 (Homo sapiens, UniProt P32519 1-619). In outline:
as §1

The next experiment concerns the target T5, EHF (Homo sapiens, UniProt Q9NZC4 1-300).
T5 sequence: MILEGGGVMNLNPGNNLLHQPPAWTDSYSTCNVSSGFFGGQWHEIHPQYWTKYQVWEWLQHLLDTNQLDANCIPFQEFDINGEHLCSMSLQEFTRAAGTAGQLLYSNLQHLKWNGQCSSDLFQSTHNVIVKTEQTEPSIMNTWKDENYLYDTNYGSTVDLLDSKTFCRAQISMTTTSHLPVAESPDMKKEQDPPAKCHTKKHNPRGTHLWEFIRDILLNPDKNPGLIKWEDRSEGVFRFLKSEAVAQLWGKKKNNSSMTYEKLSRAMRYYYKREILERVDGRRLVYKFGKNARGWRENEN
The method, boiled down: as §1

The target of a further experiment is SPI1 (Homo sapiens, UniProt P17947 1-270). In outline:
as §1

The next experiment has as its target SPIB (Homo sapiens, UniProt Q01892 1-262). The method, boiled down:
as §1

The target in another experiment is T6, ELK3 (Homo sapiens, UniProt P41970 1-407).
T6 sequence: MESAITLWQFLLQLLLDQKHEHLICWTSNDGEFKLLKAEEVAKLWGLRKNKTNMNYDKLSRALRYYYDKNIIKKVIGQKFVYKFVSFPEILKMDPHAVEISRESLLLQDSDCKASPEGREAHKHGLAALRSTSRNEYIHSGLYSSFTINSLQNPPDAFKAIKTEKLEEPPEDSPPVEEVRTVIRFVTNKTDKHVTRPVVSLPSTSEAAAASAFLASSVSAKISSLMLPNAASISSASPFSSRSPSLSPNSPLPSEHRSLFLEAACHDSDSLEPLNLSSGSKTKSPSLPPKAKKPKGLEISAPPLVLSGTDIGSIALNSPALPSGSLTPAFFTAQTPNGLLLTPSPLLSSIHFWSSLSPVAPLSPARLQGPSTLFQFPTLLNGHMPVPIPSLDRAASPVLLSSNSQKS
In outline:
as §1

SPIB, sequence (Q01892 whole entry): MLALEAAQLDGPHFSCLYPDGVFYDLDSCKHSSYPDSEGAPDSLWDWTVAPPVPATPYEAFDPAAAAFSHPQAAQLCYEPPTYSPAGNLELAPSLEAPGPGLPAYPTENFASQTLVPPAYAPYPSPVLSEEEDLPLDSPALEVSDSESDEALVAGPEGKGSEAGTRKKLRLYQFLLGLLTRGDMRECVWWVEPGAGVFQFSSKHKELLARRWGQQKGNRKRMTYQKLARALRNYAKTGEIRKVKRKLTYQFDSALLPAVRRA
ELF1, sequence (P32519 whole entry): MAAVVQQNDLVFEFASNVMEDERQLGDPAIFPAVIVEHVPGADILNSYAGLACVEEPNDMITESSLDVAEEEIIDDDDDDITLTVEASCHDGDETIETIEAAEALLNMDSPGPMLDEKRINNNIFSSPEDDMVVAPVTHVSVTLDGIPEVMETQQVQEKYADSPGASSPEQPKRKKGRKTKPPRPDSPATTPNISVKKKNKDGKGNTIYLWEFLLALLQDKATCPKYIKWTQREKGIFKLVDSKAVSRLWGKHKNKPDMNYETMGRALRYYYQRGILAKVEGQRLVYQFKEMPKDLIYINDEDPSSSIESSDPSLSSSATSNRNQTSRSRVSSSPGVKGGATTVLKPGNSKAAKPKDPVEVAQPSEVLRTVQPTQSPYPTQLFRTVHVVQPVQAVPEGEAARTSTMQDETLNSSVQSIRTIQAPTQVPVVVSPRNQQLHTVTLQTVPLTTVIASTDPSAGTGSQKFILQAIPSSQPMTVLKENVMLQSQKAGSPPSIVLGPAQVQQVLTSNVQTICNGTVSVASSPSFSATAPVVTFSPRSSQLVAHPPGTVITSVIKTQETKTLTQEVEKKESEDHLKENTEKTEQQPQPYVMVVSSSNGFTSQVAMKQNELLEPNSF

As for CAATTA, the binding signal with FLI1 is 1.05 fold enrichment (6-mer frequency, TF over GST control); with ELK1, 1.11 fold enrichment (6-mer frequency, TF over GST control); with GABPA, 1.1 fold enrichment (6-mer frequency, TF over GST control); with ERG, 1.05 fold enrichment (6-mer frequency, TF over GST control); with ELF1 it was 1.1 fold enrichment (6-mer frequency, TF over GST control); with EHF, 1.07 fold enrichment (6-mer frequency, TF over GST control). Also, the binding signal with SPI1 is 1.15 fold enrichment (6-mer frequency, TF over GST control); with SPIB it was 1.16 fold enrichment (6-mer frequency, TF over GST control); with ELK3, 1.05 fold enrichment (6-mer frequency, TF over GST control).
On to CTCGTC, for which the binding signal with FLI1 is 1.49 fold enrichment (6-mer frequency, TF over GST control); in the experiment with ELK1, 1.27 fold enrichment (6-mer frequency, TF over GST control); with GABPA, 1.51 fold enrichment (6-mer frequency, TF over GST control); in the experiment with ERG, 1.37 fold enrichment (6-mer frequency, TF over GST control); with ELF1, 1.36 fold enrichment (6-mer frequency, TF over GST control); with EHF, 1.36 fold enrichment (6-mer frequency, TF over GST control). The binding signal in the experiment with SPI1 was 1.34 fold enrichment (6-mer frequency, TF over GST control); with SPIB, 1.39 fold enrichment (6-mer frequency, TF over GST control); with ELK3 it was 1.46 fold enrichment (6-mer frequency, TF over GST control).
Take CCCATT: the binding signal is 1.36 fold enrichment (6-mer frequency, TF over GST control) with FLI1; 1.25 fold enrichment (6-mer frequency, TF over GST control) with ELK1; 1.46 fold enrichment (6-mer frequency, TF over GST control) with GABPA; 1.41 fold enrichment (6-mer frequency, TF over GST control) with ERG; 1.39 fold enrichment (6-mer frequency, TF over GST control) with ELF1; 1.24 fold enrichment (6-mer frequency, TF over GST control) with EHF. Also, the binding signal with SPI1 was 1.47 fold enrichment (6-mer frequency, TF over GST control); with SPIB it was 1.27 fold enrichment (6-mer frequency, TF over GST control); in the experiment with ELK3, 1.41 fold enrichment (6-mer frequency, TF over GST control).
In the case of TGCTAA, the binding signal with FLI1 is 1.24 fold enrichment (6-mer frequency, TF over GST control); in the experiment with ELK1 it was 1.37 fold enrichment (6-mer frequency, TF over GST control); with GABPA, 1.18 fold enrichment (6-mer frequency, TF over GST control); with ERG, 1.23 fold enrichment (6-mer frequency, TF over GST control); in the experiment with ELF1, 1.22 fold enrichment (6-mer frequency, TF over GST control); in the experiment with EHF, 1.27 fold enrichment (6-mer frequency, TF over GST control). Moreover, the binding signal with SPI1 was 1.34 fold enrichment (6-mer frequency, TF over GST control); with SPIB, 1.28 fold enrichment (6-mer frequency, TF over GST control); in the experiment with ELK3, 1.29 fold enrichment (6-mer frequency, TF over GST control).
In the case of AACCCC, the binding signal with FLI1 was 1.08 fold enrichment (6-mer frequency, TF over GST control); with ELK1 it was 1.17 fold enrichment (6-mer frequency, TF over GST control); in the experiment with GABPA it was 1.1 fold enrichment (6-mer frequency, TF over GST control); in the experiment with ERG, 1.17 fold enrichment (6-mer frequency, TF over GST control); with ELF1 it was 1.16 fold enrichment (6-mer frequency, TF over GST control); in the experiment with EHF it was 1.21 fold enrichment (6-mer frequency, TF over GST control). For the same sequence, the binding signal in the experiment with SPI1 is 1.12 fold enrichment (6-mer frequency, TF over GST control); in the experiment with SPIB, 1.18 fold enrichment (6-mer frequency, TF over GST control); with ELK3, 1.14 fold enrichment (6-mer frequency, TF over GST control).
CAATCC: the binding signal is 1.17 fold enrichment (6-mer frequency, TF over GST control) with FLI1; 1.19 fold enrichment (6-mer frequency, TF over GST control) with ELK1; 1.26 fold enrichment (6-mer frequency, TF over GST control) with GABPA; 1.24 fold enrichment (6-mer frequency, TF over GST control) with ERG; 1.22 fold enrichment (6-mer frequency, TF over GST control) with ELF1; 1.07 fold enrichment (6-mer frequency, TF over GST control) with EHF. The binding signal with SPI1 was 1.12 fold enrichment (6-mer frequency, TF over GST control); with SPIB, 1.2 fold enrichment (6-mer frequency, TF over GST control); in the experiment with ELK3, 1.08 fold enrichment (6-mer frequency, TF over GST control).
Consider CCCGTA, for which the binding signal in the experiment with FLI1 was 1.14 fold enrichment (6-mer frequency, TF over GST control); with ELK1, 1.11 fold enrichment (6-mer frequency, TF over GST control); with GABPA, 1.2 fold enrichment (6-mer frequency, TF over GST control); with ERG it was 1.2 fold enrichment (6-mer frequency, TF over GST control); in the experiment with ELF1, 1.25 fold enrichment (6-mer frequency, TF over GST control); with EHF, 1.24 fold enrichment (6-mer frequency, TF over GST control). Besides, the binding signal with SPI1 was 1.19 fold enrichment (6-mer frequency, TF over GST control); with SPIB it was 1.14 fold enrichment (6-mer frequency, TF over GST control); with ELK3 it was 1.32 fold enrichment (6-mer frequency, TF over GST control).
In the case of ACTACG, the binding signal is 1.33 fold enrichment (6-mer frequency, TF over GST control) in the experiment with FLI1; 1.28 fold enrichment (6-mer frequency, TF over GST control) with ELK1; 1.32 fold enrichment (6-mer frequency, TF over GST control) with GABPA; 1.24 fold enrichment (6-mer frequency, TF over GST control) with ERG; 1.34 fold enrichment (6-mer frequency, TF over GST control) with ELF1; 1.36 fold enrichment (6-mer frequency, TF over GST control) with EHF. Also, the binding signal with SPI1 is 1.26 fold enrichment (6-mer frequency, TF over GST control); with SPIB it was 1.47 fold enrichment (6-mer frequency, TF over GST control); with ELK3 it was 1.32 fold enrichment (6-mer frequency, TF over GST control).

The values above are taken from paper PMC7862700, “An all-to-all approach to the identification of sequence-specific readers for epigenetic DNA modifications on cytosine”.
